D1 ag – agonists of human D1 dopamine receptor; HEK293 T-REx D1 cells, calcium flux, agonist mode; activation, % at 2 µM; 360,000 tested, 1% active; AID 504660; note: 0% is about no effect
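Inducible HEK293 T-REx D1 cells, force-coupled to calcium signalling, were plated at 4000 cells/well with tetracycline and held overnight at 30 C. After no-wash calcium dye loading, compound-evoked calcium rise over 180 s flagged agonists.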
D1 potentiator – human D1 dopamine receptor positive modulation; P21728; HEK293 TREx D1 cells, calcium flux, dopamine EC20 potentiation; potentiation, % at 10 µM; 360,000 tested, 0.036% active; AID 504651; in the data active = potentiation above about 30%; note: 0% is about no effect
GRP78 ERSR act – ER stress response induction in glioma; U87-MG GRP78 promoter luciferase reporter, 16 h; Potency, µM, for the others: at the highest dose activation, hits mostly activators; 420,000 tested, 0.02% active; AID 602332; active = well fitted activation curve with a large enough effect; note: potency is the fitted concentration of half-maximal effect; series mostly up to about 76 µM; % of control where 0% means no effect; nearly all actives have a fitted effect of over 35% in size
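ERSR induction read as luciferase luminescence (Bright-Glo, 10 min at room temperature) in stably transfected human U87-MG glioma cells exposed to compounds for 16 h, using GRP78 as sensor.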
TRHR ag – TRH receptor (human) agonism. AID 493084. P34981. 360,000 tested, 0.18% active. activation, % at 2 µM. TRHR cells, calcium flux fluo-8, FDSS agonist mode; note: 0% is about no effect
Target sequence (P34981 whole entry, looked up): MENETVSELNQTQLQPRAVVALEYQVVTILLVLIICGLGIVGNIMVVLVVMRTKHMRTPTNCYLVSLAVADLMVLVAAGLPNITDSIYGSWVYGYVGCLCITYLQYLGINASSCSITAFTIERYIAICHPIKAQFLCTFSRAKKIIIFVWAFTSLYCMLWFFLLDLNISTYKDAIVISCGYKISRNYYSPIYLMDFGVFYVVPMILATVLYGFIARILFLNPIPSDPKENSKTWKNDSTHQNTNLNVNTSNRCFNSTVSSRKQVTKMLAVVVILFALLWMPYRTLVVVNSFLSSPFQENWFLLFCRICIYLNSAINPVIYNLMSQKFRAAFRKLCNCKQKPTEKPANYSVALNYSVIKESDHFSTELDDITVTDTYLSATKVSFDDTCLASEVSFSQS
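TRHR-expressing cells, plated overnight in medium with 10% serum, were loaded with fluo-8 calcium dye at room temperature. After a 10 s baseline, library compound was pin-added and calcium release was recorded kinetically (ex 480/em 530) as agonist response.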
D1 antagonist – human D1 dopamine receptor antagonism; P21728; HEK293 TREx D1 cells, calcium flux, dopamine EC80; stronger effect = lower value; activity change, negative = inhibition, % at 10 µM; 360,000 tested, 3.2% active; AID 504652; in the data active = activity change below about -30%; note: % is set by controls: 0 for no effect and ±100 for the full control effect
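Antagonism measured as reduced calcium response to an EC80 dopamine addition following 180 s compound pre-read; cells were inducible HEK293 Trex D1 plated overnight at 30 C, read kinetically at 1 cycle/sec.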
TRHR enhancer – allosteric enhancers of human TRH receptor. AID 493056. enhancement, % at 2 µM. 360,000 tested, 0.66% active. TRHR cells, fluo-8 calcium fluorescence, EC20 TRH enhancement; in the data active = enhancement above about 30%; note: 0% is about no effect
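TRHR-expressing cells loaded with fluo-8 calcium dye were read kinetically (ex 480/em 530) during compound addition, then stimulated with an EC20 of TRH (10 nM final). Enhancement of the Gq-mediated intracellular calcium response was scored.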
The depositor's hits bear a star; · = no result shown. Shown are actives, neighbours in structure and some others; about 4% of the full set was active somewhere. Cut-off read from the data, not from the text of the source, unless noted: active = activation above about 30%; inactive = the rest.

SMILES | D1 ag | D1 potentiator | GRP78 ERSR act | TRHR ag | D1 antagonist | TRHR enhancer
COc1ccc(-c2c(-c3cc(OC)cc(OC)c3)n(C)c3ccc(-c4cc(F)cc(OC)c4)cc23)cc1 | -2 | -3 | -1% | 0 | · | -5
Cc1ccc(NC(=O)Nc2ccc(S(N)(=O)=O)cc2)cc1 | 3 | -4 | 6% | 1 | -7 | -1
C[C@H](NC(=O)c1nc[nH]c1C(=O)NCCCCCNC(=O)OC(C)(C)C)C(=O)OCc1ccccc1 | 6 | -4 | 1% | 0 | -39* | -5
CC(=O)Nc1sc(/C(C#N)=C\c2cccc(Cl)c2)nc1-c1ccc(C)cc1 | 244* | -6 | -5% | 67* | -45* | -4
NC(=O)C1CCN(C2CC(=O)NC2=O)CC1 (stereo not given) | 5 | -3 | -4% | -1 | -37* | 1
CCOCCCNC(=O)c1cnc2sc(N3CCCCCC3)nn2c1=O | 0 | -1 | -3% | 0 | -31* | 5
CCOc1ncccc1C(=O)OCC(=O)Nc1ccc(C)c(S(=O)(=O)N(C)C)c1 | 8 | -3 | -1% | 0 | -1 | 36*
O=C(c1cccc(N2CCCC2=O)c1)N1CCN(c2cccc(Cl)c2)CC1 | 17 | -7 | -5% | 0 | -57* | -3
COc1ccc(NC(=O)Nc2ccccc2F)c(C)c1 | 2 | -3 | 4% | 0 | -37* | 18
O=C(Nc1nnc(Cc2ccccc2)s1)C1CCN(C(=O)c2cccs2)CC1 | · | · | 2% | · | · | ·
CCN(CC)CCC(c1ccc(OC)cc1)c1c(OC)cc(OC)c2c(C)cc(=O)oc12 (stereo not given) | · | · | -4% | · | · | ·
CCCc1nc2ccccc2c2nc(N)nn12 | 2 | 4 | -3% | 0 | -12 | 5
CC(C)CC1(C)NC(=O)N(CC(=O)Nc2cccc(S(=O)(=O)N(C)c3ccccc3)c2)C1=O (stereo not given) | 0 | 0 | -4% | 0 | -39* | 0
O=[N+]([O-])c1ccc(N/N=C2\CC3CC=CC23)cc1 (stereo not given) | 14 | -1 | 3% | 0 | -31* | -8
COc1ccc(-c2csc(N(CCCN(C)C)C(=O)c3ccccc3C)n2)cc1 | 33* | -11 | -6% | 4 | -54* | -1
CCCCc1cc(=O)oc2cc(OCC(=O)N(CC)CC)ccc12 | 2 | 0 | -1% | -2 | 13 | 0
CC(=O)Nc1ccc(S(=O)(=O)N(C)CC(=O)NC2CCCCCCC2)cc1 | · | · | -2% | · | · | ·
CNC(=S)N(CCc1c(C)[nH]c2ccc(F)cc12)Cc1ccco1 | 4 | -4 | -7% | -1 | -29 | 2
CCOC(=O)c1cc(CC)sc1NC(=O)C(c1ccccc1)c1ccccc1 | 4 | 0 | -4% | 1 | 5 | -4
Cn1c(=NN=Cc2ccccc2OCCO)sc2ccccc21 | · | · | -1% | · | · | ·
CC(C)(C)n1nc2c(c1NC(=O)Cc1cccs1)CSC2 | 2 | · | · | 0 | -81* | -1
O=C(O)c1ccc2c3c(cccc13)C(=O)N(c1ccccc1)C2=O | 7 | -1 | -3% | 0 | -4 | 6
Cc1ccc(-n2nnnc2-c2ccccc2)cc1 | 6 | -3 | -4% | -2 | -5 | -2
CN(CCCC[C@H](CNCc1ccc(-c2ccccc2)cc1)N1C[C@H](c2ccccc2)N(CCc2ccc(Cl)c(Cl)c2)C(=O)C1=O)Cc1ccc(-c2ccccc2)cc1 | 3 | 2 | · | 0 | 10 | 2
Cn1c(SCC(=O)NCC2CCCO2)nnc1-c1ccc(S(=O)(=O)N2CCCC2)cc1 (stereo not given) | 3 | 0 | -1% | 0 | 8 | 38*
SMILES | D1 ag | D1 potentiator | GRP78 ERSR act | TRHR ag | D1 antagonist | TRHR enhancer
COC(=O)c1ccc2nc(C)cc(Nc3ccccc3C)c2c1 | 3 | -2 | -4% | -1 | -33* | -3
COc1cccc(CN(C)C(=O)c2ccc(COc3ccc(Cl)cc3)cc2)c1OC | 54* | · | -2% | -1 | -19 | 7
COC(=O)[C@@H]1CCCN1C(=O)[C@@H](C)CO | · | · | -4% | · | · | ·
O=C(CCc1ccccc1)NCCC1=CCCCC1 | 2 | 14 | 3% | 0 | -33* | 7
CC1CN(C(=O)COC(=O)c2ccc(Cl)nc2)CC(C)O1 (stereo not given) | 4 | 0 | -1% | 0 | -1 | 0
O=C(Nc1nnc(S(=O)(=O)N2CCCc3ccccc32)s1)c1ccccc1 | 0 | 0 | -1% | 0 | -33* | 2
C=C[C@@H]1c2cc(C)ccc2N(S(=O)(=O)c2ccc(C)cc2)[C@H](c2ccc(OC(C)=O)cc2)C1(C#N)C#N | 40* | 0 | -1% | 1 | · | -3
N#C/C(=C\c1sc(N2CCOCC2)nc1-c1ccccc1)C(=O)Nc1cccc2ccccc12 | 40* | 2 | · | 11 | -5 | 3
Cc1ccc(S(=O)(=O)n2nc(OC(=O)c3cccs3)cc2N)cc1 | 22 | -10 | 1% | -1 | 4 | 9
COc1ccc(CNC(=O)C/C(C)=N/NC(=O)c2cnccn2)cc1 | 35* | 9 | -3% | 3 | 8 | 0
Cc1ccsc1/C=N/NC(=O)c1nnn(-c2nonc2N)c1-c1ccc2c(c1)OCO2 | 5 | 0 | -6% | 0 | 0 | 5
CC(=O)Nc1ccccc1-c1cccc2nccn12 | · | · | -1% | · | · | ·
O=C(COC(=O)c1ccccc1SCC(=O)N1CCCC1)Nc1ccccc1 | 9 | -2 | 2% | -1 | -25 | 2
CC(=O)N/C(=C/c1ccccc1)c1ccncc1 | · | · | -4% | · | · | ·
Cc1noc2ncnc(N3CCN(c4cccc(Cl)c4)CC3)c12 | 4 | 1 | -2% | 0 | -34* | -3
Cn1c(SCC(=O)N=Nc2c(O)[nH]c3ccccc23)nc2ccccc21 | 1 | 1 | · | 0 | -8 | -7
Cc1c(NS(=O)(=O)c2cc(Br)cc3c2N(C(=O)C2CC2)CC3)c(=O)n(-c2ccccc2)n1C | 2 | -3 | -2% | 0 | 6 | 3
CN(CCCC1CCCC1)C(=O)CC1C(=O)NCCN1Cc1cccc(F)c1F (stereo not given) | 0 | 30* | -1% | 0 | 9 | 4
Cc1cccc(N2CCN(CCCNC(=O)c3nnc(Cc4c(F)cccc4Cl)o3)CC2C)c1 (stereo not given) | 5 | -4 | -3% | -1 | -16 | -5
Cc1cccc(OCCC(=O)Nc2ccc(F)c(F)c2)c1 | 9 | -6 | 1% | -1 | -38* | -5
